Screening data as filed in PubChem BioAssay.
S2 tox – viability counter-screen for ATXN expression inhibitors | actives 0.49% (n = 400,000) | Potency, µM (titrated, usually from 56.7 µM), hits mostly cytotoxic | AID 651635 | S2 cells (HEK-293 line with an ATXN2-luciferase reporter) viability, CellTiter-Fluor protease fluorescence, 24 h; note: nearly all actives have a fitted effect of over 40% in size
ATXN2 expr inh – ATXN2 expression inhibition; HEK-293 ATXN2-luciferase reporter, luminescence, 24 h; actives 0.72% (n = 360,000); Potency, µM (doses to about 57 µM), usual class: inhibitors; note: nearly all actives have a fitted effect of over 55% in size
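ATXN2-luciferase reporter cells (luciferase flanked by upstream and downstream ATXN2 gene portions) were treated 24 h at 37 °C with compounds at up to 57 uM. SteadyGlo luminescence gave expression; GF-AFC fluorescence gave viability.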
TGFb SMAD3 inh – TGF-b pathway inhibition; HepG2 CAGA-GFP TGF-b/SMAD3 reporter, GFP fluorescence, 18 h; TGF-beta stimulated, 500 pg/mL final; Potency, µM (top dose mostly 46.1 µM), usual class: inhibitors; actives 1.2% (n = 410,000); note: nearly all actives have a fitted effect of over 65% in size
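HEPG2 CAGA-GFP reporter cells (1000/well, DMEM with 1% FBS) received compounds, then recombinant TGF-beta at 500 pg/mL final for 18 hours at 37 degrees C. Per-cell GFP summed per well was normalised to unstimulated and stimulated DMSO controls before curve fitting.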
HepG2 viability – kills HepG2 cells in TGF-b inhibitor counter-screen; HepG2 CAGA-GFP viability, ATP luminescence, 18 h; Potency, µM (highest dose often 46.1 µM), usual class: cytotoxic; actives 0.76% (n = 410,000)
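CellTiter-Glo luminescence gave cytotoxicity after 18 hours at 37 degrees C. The cells were HepG2 CAGA-GFP in 1% FBS DMEM, stimulated with 500 pg/mL TGF-beta after compound addition. %Activity was normalised to no-cell wells (complete cell-killing) and DMSO (no toxicity), and curves were fitted and classified.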
TDP1 cell CPT – DT40-hTDP1 cell growth loss with CPT. actives 12% (n = 420,000). Potency, µM (titrated, usually from 46.2 µM), most hits filed as inhibitors. AID 686979. chicken DT40 Tdp1-/-;hTDP1 cells + 20 nM CPT, ATP luminescence, 48 h; note: nearly all actives have a fitted effect of over 55% in size
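Chicken DT40 Tdp1-/- cells stably complemented with human TDP1 were seeded at 400 cells/well in medium containing 20 nM camptothecin, exposed to pin-transferred compounds, and grown at 37 °C for at least 48 hr. Viability was read as ATP luminescence.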
TDP1 cell noCPT – qHTS for Inhibitors of human tyrosyl-DNA phosphodiesterase 1 (TDP1): qHTS in cells in absence of CPT; DT40 Tdp1-/- hTDP1 cells, no CPT, ATP luminescence, 48 h; Potency, µM (series often up to 46.2 µM), most hits filed as inhibitors; actives 15% (n = 420,000); AID 686978, 2013; note: nearly all actives have a fitted effect of over 55% in size
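Seeded 400 DT40-hTDP1 cells/well (vehicle DMSO, no 20 nM CPT); pinned compounds; ≥48 hr at 37 °C; CellTiter-Glo luminescence as viability measure.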
A number is an active result; – = inactive; ? = inconclusive; · = no result given; [ ] = dose if it differs, or a comment. Only some compounds are listed: those with a hit (about 17% of all), similar ones and a draw of the others. Calls come from the whole dose curve; as a rule, active = well fitted curve in the direction sought with a large enough effect; inconclusive = small, poorly fitted or top-dose-only effect, or another doubt; inactive = no such curve, though single readings can be large; an effect the other way counts as inactive or inconclusive.

SMILES	S2 tox	ATXN2 expr inh	TGFb SMAD3 inh	HepG2 viability	TDP1 cell CPT	TDP1 cell noCPT
O=C(CCn1c2c(c3ccccc31)CCCC2)NNC(=O)c1ccccc1C(=O)O	–	–	–	–	–	–
O=c1c2cc(N3CCOCC3)ccc2[nH]c(=S)n1CCCN1CCCCC1	–	–	–	–	–	–
CCCNC(=O)Cn1nc(-c2ccc(C)c(C)c2)c2cnc3ccc(OC)cc3c21	–	–	–	–	10.3µM	8.2µM
Cc1ccc(NC(=S)NNC(=S)Nc2ccc(C)cc2)cc1	?	–	?	–	6.5µM	2.3µM
COc1ccc(C(=O)Nc2cc3cc(Cl)ccc3oc2=O)cc1OC	·	·	–	–	5.8µM	2.9µM
COc1ccccc1C1CC(=O)N(c2cccc(C(F)(F)F)c2)C2=C1C(=O)OC2 (stereo unspecified)	–	–	–	–	8.2µM	?
COc1ccc(-n2c(Cc3cccn3C)nnc2SCC(=O)Nc2ccc(C)cc2)cc1	–	–	–	–	–	–
CCOc1ccccc1CN1CCNC(=O)C1CC(=O)NC1CCCCCCC1 (stereo unspecified)	–	–	–	–	29µM	?
COc1ccc(OC)c(NC(=O)Cc2coc3ccc4ccccc4c23)c1	–	–	?	–	?	12.6µM
CCOC(=O)[C@]12CCCC=C1N(Cc1cccc3ccccc13)C(=O)[C@H](CC(=O)N1CCN(C(=O)c3ccco3)CC1)C2	?	–	·	·	?	?
CCc1ccccc1NC(=O)C(C)n1nc(-c2ccc(C)c(C)c2)ccc1=O (stereo unspecified)	?	–	–	–	23.1µM	?
NS(=O)(=O)c1cccc(NC(=O)c2cc(=O)c3ccccc3o2)c1	–	–	–	–	–	–
Cc1ccc(SCC(=O)N2CCN(S(=O)(=O)c3cccs3)CC2)cc1	–	–	–	–	–	?
Cc1ccccc1N1CCN(C2CCCN(C(=O)c3ccsc3)C2)CC1 (stereo unspecified)	–	–	–	–	?	?
Oc1ccc(C[C@H]2CN([C@@H](Cc3ccccc3)CN3CCCC3CN3C(=S)NC[C@@H]3Cc3ccccc3)C(=S)N2CCc2ccccc2)cc1 (stereo partly specified)	?	–	·	·	20.6µM	16.4µM
Cc1[nH]c2ccccc2c1/C=N/NC(=O)c1cccc(S(=O)(=O)Nc2cccc(C(F)(F)F)c2)c1	–	·	10µM	–	?	?
O=C(NNC1=C(C(=O)C(F)(F)F)CCC1)c1cccc(O)c1	–	–	–	–	?	?
COc1ccc(-c2c(C)nn3c(Cl)c(C)c(C)nc23)cc1	–	–	–	–	–	?
O=C(CCNS(=O)(=O)c1cccc2nsnc12)Nc1ccc(F)cc1	–	–	–	–	–	–
Cc1ccc(C(=O)OCC(=O)Nc2cccc(S(=O)(=O)NC3=NCCCCC3)c2)c(C)c1	–	–	?	–	?	?
O=C(C[n+]1cc(-c2ccc(F)cc2)n2c1CCC2)OCc1ccccc1	–	–	–	–	–	–
CCOC(=O)[C@]12CCCC=C1N(Cc1cccc3ccccc13)C(=O)[C@H](CC(=O)N1CCSCC1)C2	?	–	·	·	?	?
CNCCC=C1c2ccccc2C=Cc2ccccc21	?	–	–	–	16µM	13µM
COc1ccc(-c2cn3nc(SCC(=O)Nc4cc(C)cc(C)c4)ccc3n2)cc1	–	–	–	–	?	21µM
C[N+](C)(CC#Cc1ccccc1)CC(=O)c1ccc(Cl)cc1	–	–	–	–	?	?
SMILES	S2 tox	ATXN2 expr inh	TGFb SMAD3 inh	HepG2 viability	TDP1 cell CPT	TDP1 cell noCPT
Cc1nc2ccc(S(=O)(=O)NC(CC(C)C)C(=O)N3CCN(c4ccc(F)cc4)CC3)cc2s1 (stereo unspecified)	–	–	–	–	?	?
O=C(NCCCN1CCCC1)Nc1ccc(F)cc1	–	–	–	–	–	–
C=CCC(CC=C)(CNC(=O)C(=O)Nc1ccc(C(=O)OCC)cc1)c1ccccc1	·	·	?	–	–	–
COc1ccc(CNC(=O)C23CC4CC(CC(Br)(C4)C2)C3)cc1	–	–	–	–	–	–
Cc1cccc(NC(=O)c2sc3nc(-c4cc5ccc(O)cc5oc4=O)[nH]c(=O)c3c2C)c1	·	·	–	–	21µM	21µM
Cc1ccc2c(CC(=O)Nc3nc(C)cs3)coc2c1	–	–	–	–	?	?
COc1cccc(C(NC(C)=O)c2nc(-c3cccc4cccnc34)cs2)c1 (stereo unspecified)	–	–	–	–	?	?
COc1ccc(CC(N)c2csc(NC(=O)Nc3ccccc3-c3ccccc3)n2)cc1 (stereo unspecified)	·	?	?	15.8µM	?	?
CC(=O)N1CCN(Cc2cc(=O)oc3ccc4ccccc4c23)CC1	–	–	–	–	?	?
CN(C)c1ccc(/C=N/NC(=O)c2ccc3c(c2)OCO3)cc1	?	–	–	–	–	–
O=C(CCl)N(c1ccc(Cl)cc1)c1c[nH]c2ccccc12	18µM	?	16µM	18µM	1.8µM	1.8µM
CCNC(=O)C1(C)CCCN(C(=O)/C=C/c2ccccc2)C1 (stereo unspecified)	–	–	–	–	–	–
CCCc1ccc(NC(=O)C2CCN(c3cnccn3)CC2)cc1	?	–	–	–	16µM	23µM
O=C1C(CSCc2ccccc2)NC(=S)N1c1ccccc1 (stereo unspecified)	–	·	–	–	2.9µM	4.6µM
COc1ccccc1N1CCN(C(=O)c2[nH]c(C(F)(F)F)nc2-c2ccccc2)CC1	?	–	?	–	6.5µM	5.8µM
CCOc1ccc(-c2cc(C(=O)NCCc3ccccc3)c3c(-c4ccc(C)cc4)[nH]nc3n2)cc1	–	–	–	–	12µM	15µM
Cc1ccc(NC(=O)CSc2ccc3nnc(CCNS(=O)(=O)c4ccccc4)n3n2)cc1Cl	·	·	–	–	16µM	?
C#CCn1c(S(=O)(=O)Cc2ccccc2Cl)nc(-c2ccccc2)c1-c1ccccc1	–	–	–	–	18µM	?
Cc1cccc(C)c1NC(=S)Nc1ccc(Cl)c(Cl)c1	–	–	–	–	?	?
Cc1cc2occ(CC(=O)N(C)CC(=O)Nc3ccc(F)cc3)c2cc1C	–	–	–	–	12µM	?
